# From PubChem BioAssay AID743446 (Broad Institute, 2014)
# Results with a measured potency or affinity are listed apart. Values without a mark were called inactive. The rule behind the calls is not given here.
# Test: viability loss in HEK293 cells – cell-based, plate reader, cherry-picked samples, cytotoxicity control, dose response (AID 743446)
# Conditions: stronger effect = lower value; at 26 µM unless noted
row,SMILES,max activity
1,COC(=O)c1ccc(NC(=O)CSc2nc3ccc(N4C(=O)C5C6C=CC(C6)C5C4=O)cc3s2)cc1 (stereo not given),-25.2%
2,O=Cc1cn(Cc2cccc([N+](=O)[O-])c2)c2ccccc12,-15.2% [at 12 µM]
3,CC(C)(C)n1cc(C(=O)c2ccc3ccccc3c2O)cn1,-8.13%
4,O=C(O)c1nn(Cc2ccc(Cl)cc2Cl)c2ccccc12,19.3% [at 0.38 µM]
5,CNC(=O)Oc1cccc(-c2cn3cc(Cl)ccc3n2)c1,27.7% [at 0.38 µM]
